In PubChem BioAssay (Tox21) one finds Potency, outcome and activity change, positive = activation data, which are given here for eight compounds.

“And” between values parts separate entries of the source, which are not always exact repeats. Identical values can stand only once. Results filed as inconclusive are left out. Some compounds were tested as several samples or in several runs, with calls that do not always agree. The source made the active and inactive calls. Unless noted, the call rests on the fitted dose curve; in most records, active means well fitted curve in the direction sought with a large enough effect in the repeat runs; inconclusive means weak or mixed curves; inactive means no such curve, though single readings can be large; an effect the other way counts as inactive or inconclusive.

A short description of test [1]: qHTS assay to identify small molecule antagonists of the estrogen related receptor (ERR) signaling pathway from Tox21 library - cell viability counter screen (AID 1224834). Further: nearly all actives have a fitted effect of over 30% in size. A digest of the protocol: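 CellTiter-Fluor fluorescence measured; ERR cells; 17.5 h compound incubation at 37 C; 30 min reagent step.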
The target in test [2] is Luciferin 4-monooxygenase (Photinus pyralis) (UniProt P08659). In words: qHTS assay to identify small molecule inhibitors of firefly luciferase (AID 1224835). Further: nearly all actives have a fitted effect of over 25% in size. Further: potency means the concentration at half of the fitted maximal effect. The method in brief:
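Biochemical qHTS: compounds run as interplate titrations against purified firefly enzyme, with D-luciferin and ATP each at its KM concentration. Light output recorded by CCD imaging.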

Test [3] in a line: qHTS assay to identify small molecule agonists of the constitutive androstane receptor (CAR) signaling pathway - cell viability counter screen (AID 1224836). Further: nearly all actives have a fitted effect of over 45% in size. The method in brief: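 HepG2-CYP2B6-hCAR, 2500 cells/well, 4 h pre-incubation; cpd 15 conc + PK11195 0.75 uM final; 23 h, 37 C/5% CO2; CellTiter-Fluor, fluorescence.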
A short description of test [4]: qHTS assay to identify small molecule antagonists of the constitutive androstane receptor (CAR) signaling pathway - cell viability counter screen (AID 1224837). Further: nearly all actives have a fitted effect of over 45% in size. The method in brief: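 Using CellTiter-Fluor, viability is scored in HepG2 cells stably carrying hCAR and a 2.2kb CYP2B6 reporter after 23 hr compound exposure across 15 concentrations, with CITCO present at 50 nM.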

Test [5] concerns the target Nuclear receptor subfamily 1 group I member 3 (Homo sapiens) (UniProt Q14994). In words: qHTS assay to identify small molecule antagonists of the constitutive androstane receptor (CAR) signaling pathway (AID 1224838).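 Further: HepG2 cells stably expressing hCAR with CYP2B6 luciferase reporter stimulated by CITCO; nearly all actives have a fitted effect of over 40% in size.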 The method in brief: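 Reporter luminescence was quantified after 24 h exposure of hCAR/CYP2B6-2.2kb double-stable HepG2 cells to compounds at 15 concentrations in the presence of 50 nM CITCO final.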

The target is the same in test [6]. As to the kind of experiment: qHTS assay to identify small molecule agonists of the constitutive androstane receptor (CAR) signaling pathway (AID 1224839). Further: nearly all actives have a fitted effect of over 15% in size. Further: potency means the concentration at half of the fitted maximal effect. The method in brief:
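HepG2-CYP2B6-hCAR cells, 2500/well, 4 h pre-incubation; compounds 15 conc.; PK11195 0.75 uM final; 24 h, 37 C/5% CO2; ONE-Glo luciferase read.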

Test [7] in a line: qHTS assay to identify small molecule antagonists of the estrogen related receptor signaling pathway with the pleiotropic PPARgamma coactivator (PGC) from Tox21 10K library - cell viability counter screen (AID 1224840; active means well fitted cell-killing curve with a large enough effect in the repeat runs, not every such curve was filed as active; further: nearly all actives have a fitted effect of over 40% in size). A digest of the protocol:
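Here the PGC/ERR cells serve as a cytotoxicity control: they are exposed to compounds for 17.5 hours at 37 C, and live-cell signal is quantified using CellTiter-Fluor fluorescence.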

Test [8] in a line: qHTS assay to identify small molecule agonists of the hypoxia (HIF-1) signaling pathway - cell viability counter screen (AID 1224844; calls by dose curve; further: nearly all actives have a fitted effect of over 50% in size). The method in brief: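 Multiplexed with the HRE beta-lactamase assay, this viability read used CellTiter-Glo luminescence (30 min, RT) on HRE-bla ME-180 cells treated 17 hrs with compounds in 0.5% dialyzed FBS medium.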
Test [9] is described as follows: qHTS assay to identify small molecule agonists of H2AX (AID 1224845; active means well fitted activation curve with a large enough effect in the signal ratio in the repeat runs, not every such curve was filed as active; the % refers to the signal ratio). The method in brief:
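Wild-type CHO-K1 cells, plated overnight, exposed 3hr at 37C to 15 concentrations (0.76% DMSO final). Lysed, then HTRF anti-pH2AX (S139) cryptate and anti-H2AX-d2 antibodies, 24 hr room temperature; 665/620 nm emission read.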

The nature of test [10]: qHTS assay to identify small molecule agonists of H2AX - cell viability counter screen (AID 1224847; calls by dose curve; further: top concentration of the series differs between compounds; nearly all actives have a fitted effect of over 30% in size). The method in brief:
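Cells plated first: CHO-K1, 1000 per well in 10% FBS medium, incubated overnight at 37C. Then 15-point compound titration added (final DMSO 0.76%) for 3 hr. Finally CellTiter-Glo added and luminescence read.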

Test [11] is described as follows: qHTS RealTime-Glo MT Cell Viability Assay in HepG2 cells - 24 hour (AID 1224867). Further: nearly all actives have a fitted effect of over 50% in size. The method in brief: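 Real-time, nonlytic viability: 600 HepG2 cells/well mixed with NanoLuc enzyme plus prosubstrate; 5 h settle, compound (DMSO) added by pintool; luminescence monitored over 40 h at 37 C.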
Test [12] in a line: qHTS RealTime-Glo MT Cell Viability Assay in HEK293 cells - 32 hour (AID 1224868). Further: top concentration of the series differs between compounds; nearly all actives have a fitted effect of over 50% in size. The method in brief: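 Cells + reagent dispensed (600 cells/well, HEK293) → 5 h at 37 C/5% CO2 → 23 nL compound in DMSO pinned → 40 h at 37 C → luminescence read at 0, 8, 16, 24, 32, 40 h.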
A short description of test [13]: A CellTox Green Cytotoxicity Assay to monitor cytotoxicity in HEK293 cells - 0 hour (AID 1224869). Further: nearly all actives have a fitted effect of over 50% in size. Further: potency means the concentration at half of the fitted maximal effect. The method in brief: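 Seeding of HEK293 cells together with cytotoxicity dye preceded a 5 h incubation at 37 C/5% CO2. Test compounds in DMSO were then added and fluorescence monitored across 40 h.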
Test [14] is described as follows: qHTS assay to identify small molecule agonists of the hypoxia (HIF-1) signaling pathway (AID 1224846; active means well fitted activation curve with a large enough effect in the signal ratio in the repeat runs, not every such curve was filed as active; the % refers to the signal ratio). A digest of the protocol:
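Hypoxia-pathway activation was scored as increased beta-lactamase from an HRE-controlled reporter in ME-180 cells; plated at 2,000 cells per well with 0.5% dialyzed FBS, they were exposed 17 hrs to compounds and then given CCF4-AM.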

Test [15] has as its target Thyrotropin receptor (Homo sapiens) (UniProt P16473). As to the kind of experiment: qHTS assay to identify small molecule agonists of the thyroid stimulating hormone receptor (TSHR) signaling pathway (AID 1224843; calls by dose curve; further: nearly all actives have a fitted effect of over 45% in size). The method in brief:
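TSHR-HEK293 cells in agonist mode, 30 min room-temperature step, then cAMP measured by competitive HTRF (cAMP-d2 with anti-cAMP cryptate) after 1 h at room temperature. Tested at 15 concentrations in triplicate.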

Test [16] in a line: qHTS assay to identify small molecule antagonists of the estrogen related receptor signaling pathway with the pleiotropic PPARgamma coactivator (PGC) from Tox21 10K library (AID 1224841; call rule not given here). A digest of the protocol:
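Each well held 2,000 PGC/ERR cells, pre-incubated six hours (37 C, 5% CO2). Test substances in DMSO were added by pin tool and left for 18 h at 37 C before luciferase detection by One-Glo.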

The nature of test [17]: qHTS assay to identify small molecule agonists of the estrogen related receptor signaling pathway with the pleiotropic PPARgamma coactivator (PGC) from Tox21 10K library (AID 1224842). Further: nearly all actives have a fitted effect of over 15% in size. The method in brief: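 PGC/ERR reporter cell line, 2,000 cells per well, incubated 6 h at 37 C before 23 nL compound in DMSO was added. After 18 h at 37 C, One-Glo luminescence read following 30 min at room temperature.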

The nature of test [18]: qHTS assay to identify small molecule antagonists of the estrogen related receptor (ERR) signaling pathway from Tox21 library (AID 1224848). Further: nearly all actives have a fitted effect of over 50% in size. A digest of the protocol: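 ERR reporter cell line (from NTP) seeded 2,000 cells/well, rested 6 h at 37 C/5% CO2, then pin-dosed with compounds in DMSO. After 18 h at 37 C, ONE-Glo added; luminescence read after 30 min at room temperature.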

A short description of test [19]: qHTS assay to identify small molecule agonists of the estrogen related receptor (ERR) signaling pathway from Tox21 library (AID 1224849; calls by dose curve; further: nearly all actives have a fitted effect of over 15% in size). The conditions noted are these: ERR reporter cell line, ONE-Glo luciferase, 18 h. A digest of the protocol: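 Six hours post-seeding at 37 C/5% CO2, ERR cells receive DMSO-solubilised compounds; after 18 h at 37 C, ONE-Glo reagent is applied and luminescence recorded.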
On the % scale 0 is the no-effect control and ±100 the full control effect.

Sequence of Luciferin 4-monooxygenase (Photinus pyralis) (P08659 whole entry, looked up): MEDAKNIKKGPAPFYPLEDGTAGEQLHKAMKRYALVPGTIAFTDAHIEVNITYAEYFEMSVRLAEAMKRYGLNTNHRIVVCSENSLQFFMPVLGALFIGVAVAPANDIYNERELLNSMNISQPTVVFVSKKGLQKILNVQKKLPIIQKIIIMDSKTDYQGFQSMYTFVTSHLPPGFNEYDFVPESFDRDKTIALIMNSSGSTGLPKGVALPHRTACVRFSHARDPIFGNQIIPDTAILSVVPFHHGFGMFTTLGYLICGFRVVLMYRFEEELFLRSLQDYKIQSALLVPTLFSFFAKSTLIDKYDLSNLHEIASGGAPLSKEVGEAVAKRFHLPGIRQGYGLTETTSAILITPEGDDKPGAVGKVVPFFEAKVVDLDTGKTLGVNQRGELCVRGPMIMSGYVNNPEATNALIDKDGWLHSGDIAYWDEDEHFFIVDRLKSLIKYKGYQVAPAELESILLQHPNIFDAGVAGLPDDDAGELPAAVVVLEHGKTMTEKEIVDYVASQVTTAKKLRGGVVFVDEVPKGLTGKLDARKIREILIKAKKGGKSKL
Sequence of Nuclear receptor subfamily 1 group I member 3 (Homo sapiens) (Q14994 whole entry, looked up): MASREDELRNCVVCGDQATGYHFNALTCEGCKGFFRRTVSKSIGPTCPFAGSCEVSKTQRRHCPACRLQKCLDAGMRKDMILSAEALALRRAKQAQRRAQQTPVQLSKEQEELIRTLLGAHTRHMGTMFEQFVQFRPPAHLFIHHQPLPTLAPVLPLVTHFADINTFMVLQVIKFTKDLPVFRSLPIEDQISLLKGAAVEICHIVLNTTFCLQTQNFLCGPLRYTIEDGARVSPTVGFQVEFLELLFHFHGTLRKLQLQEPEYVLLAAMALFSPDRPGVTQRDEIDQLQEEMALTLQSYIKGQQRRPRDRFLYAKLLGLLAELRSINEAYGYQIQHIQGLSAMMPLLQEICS
Sequence of Thyrotropin receptor (Homo sapiens) (P16473 whole entry, looked up): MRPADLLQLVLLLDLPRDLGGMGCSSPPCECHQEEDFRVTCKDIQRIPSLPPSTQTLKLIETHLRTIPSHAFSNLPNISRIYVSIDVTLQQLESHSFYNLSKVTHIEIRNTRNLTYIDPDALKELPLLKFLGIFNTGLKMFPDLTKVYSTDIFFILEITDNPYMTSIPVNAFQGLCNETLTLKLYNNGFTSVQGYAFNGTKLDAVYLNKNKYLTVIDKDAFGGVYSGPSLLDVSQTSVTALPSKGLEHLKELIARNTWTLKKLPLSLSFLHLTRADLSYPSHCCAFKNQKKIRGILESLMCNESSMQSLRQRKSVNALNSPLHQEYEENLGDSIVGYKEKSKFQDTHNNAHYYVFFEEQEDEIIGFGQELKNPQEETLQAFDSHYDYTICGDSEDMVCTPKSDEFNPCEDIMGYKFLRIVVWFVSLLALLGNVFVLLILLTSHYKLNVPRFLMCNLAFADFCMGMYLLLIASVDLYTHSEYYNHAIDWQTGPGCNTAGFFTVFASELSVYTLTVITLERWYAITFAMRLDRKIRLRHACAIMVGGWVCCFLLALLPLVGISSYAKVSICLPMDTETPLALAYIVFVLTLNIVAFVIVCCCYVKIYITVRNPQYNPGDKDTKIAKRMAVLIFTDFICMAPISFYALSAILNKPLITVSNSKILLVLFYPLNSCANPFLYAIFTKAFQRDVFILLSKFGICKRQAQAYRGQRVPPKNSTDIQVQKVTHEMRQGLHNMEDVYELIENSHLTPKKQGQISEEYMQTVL

As for `CS(=O)(=O)c1ccc([C@@H](O)[C@@H](CO)NC(=O)C(Cl)Cl)cc1`, the Potency entry in test [1], in test [2], in test [3], in test [4], in test [5] and in [6] was “inactive” each time. For the same compound, the Potency result in [7], in test [8], in test [9], in test [10], in test [11] and in test [12] was “inactive” in each case. In [13], the Potency entry is “inactive”.

As for `Cc1cc(Cc2ccc(N)c(C)c2)ccc1N`, the Potency entry in test [1], in [2], in test [3], in test [4], in [5] and in [7] was “inactive” throughout. The Potency result in test [8], in [9], in test [10], in [11], in [12] and in [13] was “inactive” in each case. Further, the Potency in test [6] is 48.6 µM (active). Besides, in [14], the compound was called inactive.

Take `CC1=C(CC(=O)O)c2cc(F)ccc2/C1=C\c1ccc(S(C)=O)cc1` (stereo unspecified): the Potency result in test [1], in [2], in test [3], in test [4], in test [5] and in test [7] was “inactive” in each case. Further, the Potency entry in [15], in test [8], in test [9], in test [10], in test [11] and in [12] was “inactive” throughout. For the same compound, the Potency result in test [13] is “inactive”. Further, the Potency in test [6] was 61.1 µM (active) and inactive.

With `Clc1ccc(Cl)c(Cl)c1Cl`, the Potency entry in test [1], in test [2], in [3], in [4], in test [5] and in test [6] was “inactive” each time. In addition, the Potency result in test [7], in test [15], in test [8], in test [9], in test [10] and in test [11] was “inactive” each time. The Potency entry in [12] and in [13] was “inactive” in each case. In test [14], the result was inactive.

`CCCCCCCCCCC=CC1CC(=O)OC1=O` (stereo unspecified): the Potency entry in test [1], in [3], in test [4], in [5], in test [6] and in test [7] was “inactive” throughout. The Potency entry in test [15], in [8], in test [9], in test [10], in test [11] and in [12] was “inactive” throughout. In addition, the Potency entry in test [13] is “inactive”. For the same compound, in [2], the Potency was 63.6 µM (active) and 71 µM (active). For the same compound, the call in [14] was inactive.

Regarding `C=C(C)C(=O)OCC(CC)(COC(=O)C(=C)C)COC(=O)C(=C)C`, the Potency result in [1], in test [2], in test [3], in test [4], in test [5] and in test [6] was “inactive” each time. Also, the Potency result in test [7], in test [15], in [8], in test [9] and in test [11] was “inactive” in each case. Further, the compound was called inactive in test [14]. Besides, in test [13], the Potency result was “inactive and 42.9 µM (active)”.

`CNC[C@H](O)[C@@H](O)[C@H](O)[C@H](O)CO`: the Potency result in test [1], in test [2], in [3], in [4], in test [5] and in test [6] was “inactive” in each case. For the same compound, the Potency result in test [7], in test [15], in [8], in test [9], in [10] and in test [11] was “inactive” throughout. Also, the Potency entry in test [13] is “inactive”.

For `NCCNCCNCCNCCN`, the Potency entry in [1], in test [2], in test [3], in [4], in test [6] and in test [7] was “inactive” in each case. Also, the Potency result in test [16], in [17], in test [15], in [8], in test [9] and in [10] was “inactive” throughout. Moreover, the Potency result in test [18], in test [11], in [12] and in test [13] was “inactive” each time. Besides, the result in test [14] was inactive. Besides, the activity change, positive = activation in test [19] (at 8.39 µM (top of the series)) was 3.41% (inactive); in [19] (at 92.4 µM (top of the series)), 2.98% (inactive).
